Compound activity deposited in PubChem by National Center for Advancing Translational Sciences (NCATS).
HCV inhibitor = HCV inhibition. Huh7.5.1 HCVcc-Cre infection, luciferase reporter, 44 h. 340,000 compounds, 3.4% hits. Potency, µM (highest dose often 41.8 µM), for inactives: at the highest dose activity change, negative = inhibition, actives largely listed as inhibitors. AID 651820; also: % is scaled to controls: 0 for no effect and ±100 for the full control effect
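Infectious HCV cell culture screen: compound-treated cells (1,000/well, pre-plated 4 h) are infected with HCVcc-Cre at roughly 0.5 moi and grown 44 h. Infection is quantified by luciferase signal after 15 min substrate incubation at room temperature.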
VACV Venus inh = inhibitors of vaccinia virus (Venus reporter). Potency, µM (titrated, usually from 36.5 µM), inactives show at the top dose activity change, negative = inhibition, usual class: inhibitors. Vaccinia virus Venus reporter expression, fluorescence. 330,000 compounds, 0.46% hits. AID 720580; calls by dose curve; tested in A549 cells; also: % is scaled to controls: 0 for no effect and ±100 for the full control effect; nearly all actives have a fitted effect of over 30% in size
Vaccinia mCherry = vaccinia inhibition (mCherry reporter) | Vaccinia virus mCherry reporter infection, fluorescence | Potency, µM (series often up to 36.5 µM), for inactives: top-dose activity change, negative = inhibition, most hits filed as inhibitors | 310,000 compounds, 0.63% hits | AID 720579; calls by dose curve; tested in A549 cells; also: % is scaled to controls: 0 for no effect and ±100 for the full control effect; nearly all actives have a fitted effect of over 35% in size
Pf growth 96h = P. falciparum growth inhibition at 96 hour, primary screen for plastid delayed-death inhibitors. 320,000 compounds, 6.9% hits. Potency, µM (highest dose often 28.7 µM), inactives show at the top dose activity change, negative = inhibition, actives largely listed as inhibitors. P. falciparum luciferase reporter growth, 96 h; also: % is scaled to controls: 0 for no effect and ±100 for the full control effect
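Compounds incubated with erythrocytes infected by luciferase-expressing P. falciparum (2% hematocrit, 0.05% parasitemia final) for 96 hours, 37 C in 5% CO2. Growth inhibition scored as decreased luciferase luminescence.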
NS1 function inh = inhibitors of influenza NS1 protein function; Potency, µM (series often up to 46.1 µM), without a hit: at the highest dose activity, positive = more growth; 270,000 compounds, 0.4% hits; AID 2326; calls by dose curve; also: actives are rising curves; nearly all actives have a fitted effect of over 50% in size
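Compounds were scored for reversing the slow growth caused by influenza A NS1 in S. cerevisiae, measured by optical density at 600 nm. Assay medium contained 2% galactose at pH 6.0; NS1-free yeast of the same strain were the positive control.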
Pf growth 48h = P. falciparum growth inhibition at 48 hours (one generation); P. falciparum luciferase growth in erythrocytes, 48 h; Potency, µM (top dose mostly 28.7 µM), for inactives: at the top dose activity change, negative = inhibition, most hits filed as inhibitors; 310,000 compounds, 5.9% hits; AID 504832; also: % is scaled to controls: 0 for no effect and ±100 for the full control effect
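Growth was read as firefly luciferase luminescence after a 48 h, 37 C, 5% CO2 exposure of compounds to reporter-bearing P. falciparum cultures (0.1% parasitemia, 2% hematocrit final) in Albumax-supplemented RPMI 1640.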
* marks the source's active call; other numbers are inactive results. Shown are actives, neighbours in structure and some others; about 11% of the full set was active somewhere. Unless noted, calls follow the shape of the dose curve; as a rule, active = well fitted inhibition curve with a large enough effect; inconclusive = small, poorly fitted or top-dose-only effect, or another doubt; inactive = no such curve, though single readings can be large or run the other way. Potency is read from the fitted curve at half-maximal effect.

C[C@H](CO)N1C[C@H](C)[C@@H](CN(C)S(=O)(=O)c2ccccc2)Oc2ccc(NC(=O)c3ccncc3)cc2C1=O was read as HCV inhibitor 0%, VACV Venus inh -14% and Vaccinia mCherry -19%.
`Cc1cccc(NC(=O)c2cc(CN3CCOCC3)on2)c1C` gave VACV Venus inh -11% and Vaccinia mCherry 5%.
For Clc1ccc(C2=Nn3c(nnc3-c3n[nH]c4c3CCC4)SC2)cc1Cl the results were HCV inhibitor inconclusive, Pf growth 96h inconclusive, NS1 function inh 27% and Pf growth 48h 12µM*.
`O=C(Nc1cnn(Cc2ccc(F)cc2)c1)c1cc(-c2ccc(Br)cc2)on1` gave NS1 function inh -10%.
For Cc1nnsc1C(=O)NNC(=O)Nc1ccccc1 the results were HCV inhibitor -3%, VACV Venus inh -2%, Vaccinia mCherry -15%, Pf growth 96h inconclusive and Pf growth 48h -7%.
For CCOC(=O)c1ccc(Nc2nc(N)c3cc(OC)c(OC)cc3n2)cc1 the results were HCV inhibitor inconclusive, VACV Venus inh -30%, Vaccinia mCherry inconclusive, Pf growth 96h -4%, NS1 function inh 5% and Pf growth 48h 1µM*.
For CN(Cc1ccccc1)S(=O)(=O)c1ccc2[nH]c(=O)ccc2c1 the results were HCV inhibitor 12%, VACV Venus inh -14%, Vaccinia mCherry inactive, Pf growth 96h 15µM*, NS1 function inh -3% and Pf growth 48h 7%.
For COc1ccc(CCNC(=O)c2ccc(OCc3c(C)noc3C)cc2)cc1OC the results were HCV inhibitor inconclusive, Pf growth 96h inconclusive and Pf growth 48h 9.3µM*.
`COC(=O)c1cc(NC(=O)CC2NCCNC2=O)cc(C(=O)OC)c1` (configuration not stated) gave HCV inhibitor 8%, Pf growth 96h inconclusive, NS1 function inh 3% and Pf growth 48h 34%.
For COc1ccc(C(=O)N2CCC(c3nc4ccccc4s3)CC2)cc1Cl the results were VACV Venus inh -16% and Vaccinia mCherry inconclusive.
Cc1nn2c(NCCOCCO)c3c(nc2c1-c1ccccc1)CCCC3 was read as HCV inhibitor 11µM*, Pf growth 96h inconclusive, NS1 function inh -13% and Pf growth 48h -3%.
For O=C(Nc1nc2c(Cl)cccc2s1)C1CC1 the results were HCV inhibitor 6%, Pf growth 96h 38%, NS1 function inh -45% and Pf growth 48h 29%.
Screening CC1CCN(S(=O)(=O)c2ccc(NC(=O)c3cccs3)cc2)CC1 returned HCV inhibitor inconclusive, VACV Venus inh inconclusive, Pf growth 96h 5%, NS1 function inh -13% and Pf growth 48h 4.7µM*.
Screening CCOc1ccc(CCNC(=O)c2ccc(OCc3c(C)noc3C)cc2)cc1OCC returned HCV inhibitor inconclusive, VACV Venus inh -17%, Vaccinia mCherry -2%, Pf growth 96h 7.4µM* and Pf growth 48h inconclusive.
`CCOc1cc(CNCCCN2CCOCC2)cc(Cl)c1OCC(=O)NC(C)(C)C` gave HCV inhibitor 11µM*, VACV Venus inh -6%, Vaccinia mCherry -6%, Pf growth 96h 225%, NS1 function inh 2% and Pf growth 48h inconclusive.
CCc1ccc(-c2cc3c(=O)n(CC(=O)NCCN4CCCCC4C)nc(C)n3n2)cc1 (configuration not stated) was read as HCV inhibitor 11µM*, VACV Venus inh -10%, Vaccinia mCherry -15%, Pf growth 96h -13%, NS1 function inh 9% and Pf growth 48h inconclusive.
Screening Oc1[nH]c2ccccc2c1N=Nc1cccc(Cl)c1 returned HCV inhibitor -26%, Pf growth 96h inconclusive, NS1 function inh 0% and Pf growth 48h 97%.
Screening Clc1ccccc1-c1nnc2sc(CCc3ccccc3)nn12 returned HCV inhibitor -17%, VACV Venus inh -8%, Vaccinia mCherry -10%, NS1 function inh -87% and Pf growth 48h 13µM*.
`COc1ccc(Nc2nc(N)nc(CSc3n[nH]c(-c4ccccc4)n3)n2)cc1` gave HCV inhibitor -16%, VACV Venus inh -24%, Vaccinia mCherry -18%, NS1 function inh -26% and Pf growth 48h inconclusive.
Screening Cc1ccc(-c2cnc(N)n2C)cc1C returned HCV inhibitor inconclusive, Pf growth 96h 4.7µM*, NS1 function inh -5% and Pf growth 48h inconclusive.
`Cc1cc(C)cc(NC(=O)N2c3ccccc3NC(=O)CC2C)c1` (configuration not stated) gave HCV inhibitor 13%, VACV Venus inh -8%, Vaccinia mCherry -3%, Pf growth 96h 0%, NS1 function inh -2% and Pf growth 48h 1%.
For CCCN(CCC)c1nc(N)c(C#N)c(CC#N)c1C#N the results were HCV inhibitor inconclusive, VACV Venus inh -5%, Vaccinia mCherry inactive, Pf growth 96h 13µM* and NS1 function inh 11%.
Screening COc1ccc(C(=O)CC(=O)C(=O)Nc2ccc(Cl)cc2)cc1 returned HCV inhibitor 2%, VACV Venus inh -5%, Vaccinia mCherry inactive, Pf growth 96h 26% and NS1 function inh 2%.
For CC(=O)N1CCc2cc(S(=O)(=O)NC(CC(C)C)C(=O)Nc3cc(C(=O)O)ccc3C)ccc21 (configuration not stated) the results were HCV inhibitor 6%, VACV Venus inh -1%, Vaccinia mCherry -10%, Pf growth 96h 0.29µM*, NS1 function inh 2% and Pf growth 48h 2%.
Screening CCOc1cccc(=NC2CCCCC2)c2c(C)n(C)c(C)c12 returned HCV inhibitor inconclusive, VACV Venus inh inconclusive, Vaccinia mCherry 20µM*, Pf growth 96h inconclusive, NS1 function inh 0% and Pf growth 48h 1.9µM*.
For CC(=O)Nc1ccc(C(=O)Nc2ccc(S(=O)(=O)N3CCOCC3)cc2)cc1 the results were HCV inhibitor -12%, Pf growth 96h 8.3µM*, NS1 function inh 8% and Pf growth 48h inconclusive.
`CCCCOC(=O)Cn1c(=O)n(CC(=O)OCCCC)c2ccccc21` gave HCV inhibitor 4%, VACV Venus inh -1%, Pf growth 96h -5% and NS1 function inh -7%.
